Consider 35 sequences from the supplement of paper PMC12645437, “Orthogonal IMiD-Degron Pairs Induce Selective Protein Degradation in Cells” (ACS Chemical Biology, 2025).

In all, about 8,300 sequences were measured (“log2 fold change of degron read counts, EGFP-low vs EGFP+ sorted cells (limma voom), compound-induced degradation”: median about -1.1, highest 2% from about 3.2 on). The entries come from a sample that favours the highest values as a whole.

This experiment addresses T1, CRBN, Q96SW2.
T1 chain: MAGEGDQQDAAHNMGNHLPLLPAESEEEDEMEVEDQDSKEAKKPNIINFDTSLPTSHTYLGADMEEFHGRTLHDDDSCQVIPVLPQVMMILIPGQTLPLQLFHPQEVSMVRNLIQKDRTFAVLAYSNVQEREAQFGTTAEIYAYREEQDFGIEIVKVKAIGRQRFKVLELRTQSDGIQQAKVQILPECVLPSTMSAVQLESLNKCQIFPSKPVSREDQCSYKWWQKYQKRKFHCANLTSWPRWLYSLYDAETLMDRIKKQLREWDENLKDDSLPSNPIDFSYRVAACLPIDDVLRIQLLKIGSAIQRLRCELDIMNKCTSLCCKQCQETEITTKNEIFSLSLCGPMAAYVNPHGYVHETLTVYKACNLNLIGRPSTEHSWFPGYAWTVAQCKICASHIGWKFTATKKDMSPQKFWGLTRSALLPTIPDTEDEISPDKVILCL
The experiment in a line: log2 fold change of degron read counts, EGFP-low vs EGFP+ sorted cells (limma voom), compound-induced degradation; higher = more compound-induced degradation of the degron-EGFP fusion; degrons are variants of IKZF1/3 zinc finger 2; compound dose not given here. The following applies: Jurkat, 18 h.

[1] abbreviates: compound: compound 19 (5-tert-butyl-thalidomide).
Setting [2] is: compound: compound 22 (5-morpholino-thalidomide).
Where [3] appears, read: compound: compound 33 (diphenyl IMiD analogue).
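Also: pooled lentiviral library of zinc finger degron-EGFP fusions in mCherry-positive Jurkat cells, FACS-sorted after compound exposure, with degron abundance counted by next-generation sequencing.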

Regarding FICPQCGADFTQKGNLLRHIKL [46F_47I_49P_50Q_52G_53A_54D_55F_67L_, Q9UKT9], the “log2 fold change of degron read counts” value under setting [1] was -3.68, the “log2 fold change of degron read counts” value under setting [2] was -2.36, the “log2 fold change of degron read counts” value under setting [3] was -1.84 and the “log2 fold change of degron read counts” value (compound: thalidomide) was -2.04.

As for FFCPICGHLFTQKGNLLRHIKL [46F_47F_49P_50I_52G_53H_54L_55F_67L_, Q9UKT9], the “log2 fold change of degron read counts” value under setting [1] was -0.994, the “log2 fold change of degron read counts” value under setting [2] is -0.746, the “log2 fold change of degron read counts” value under setting [3] is -0.828 and the “log2 fold change of degron read counts” value (compound: thalidomide) is -1.02.

For the sequence LLCEICGFFCTQKGNLLRHIKL [46L_47L_49E_50I_52G_53F_54F_55C_67L_, Q9UKT9], the “log2 fold change of degron read counts” value runs as follows: under setting [1], -0.357; under setting [2], -0.957; under setting [3], -0.00991; (compound: thalidomide) 0.351.

With FMCDICGAMFTQKGNLLRHIKL [46F_47M_49D_50I_52G_53A_54M_55F_67L_, Q9UKT9], the “log2 fold change of degron read counts” value was -1.51 under setting [1], -1.89 under setting [2], 0.647 under setting [3] and -1.45 (compound: thalidomide).

Regarding FGCPICGRQFTQKGNLLRHIKL [46F_47G_49P_50I_52G_53R_54Q_55F_67L_, Q9UKT9], the “log2 fold change of degron read counts” value under setting [1] came to 2.87, the “log2 fold change of degron read counts” value under setting [2] is 0.813, the “log2 fold change of degron read counts” value under setting [3] amounted to 0.341 and the “log2 fold change of degron read counts” value (compound: thalidomide) is -0.4.

For LECPICGFVCTQKGNLLRHIKL [46L_47E_49P_50I_52G_53F_54V_55C_67L_, Q9UKT9], the “log2 fold change of degron read counts” value was -0.508 under setting [1], -0.452 under setting [2], 1.81 under setting [3] and 2.84 (compound: thalidomide).

For FRCPVCGAYFTQKGNLLRHIKL [46F_47R_49P_50V_52G_53A_54Y_55F_67L_, Q9UKT9], the “log2 fold change of degron read counts” value is, setting by setting: under setting [1], -0.775; under setting [2], 0.429; under setting [3], 1.02; (compound: thalidomide) 1.64.

Regarding LHCEICGFQCTQKGNLLRHIKL [46L_47H_49E_50I_52G_53F_54Q_55C_67L_, Q9UKT9], the “log2 fold change of degron read counts” value by setting is: under setting [1], 2.39; under setting [2], 2.27; under setting [3], 1.7; (compound: thalidomide) 1.64.

Regarding LCCNQCGFNCTQKGNLLRHIKL [46L_47C_49N_50Q_52G_53F_54N_55C_67L_, Q9UKT9], the “log2 fold change of degron read counts” value by setting is: under setting [1], -2; under setting [2], -2.61; under setting [3], -2.13; (compound: thalidomide) -1.77.

On to FTCDVCGARFTQKGNLLRHIKL [46F_47T_49D_50V_52G_53A_54R_55F_67L_, Q9UKT9], for which the “log2 fold change of degron read counts” value is, setting by setting: under setting [1], 0.31; under setting [2], 1.8; under setting [3], 0.304; (compound: thalidomide) 1.36.

For FFCEICGHRFTQKGNLLRHIKL [46F_47F_49E_50I_52G_53H_54R_55F_67L_, Q9UKT9], the “log2 fold change of degron read counts” value under setting [1] was -1.06, the “log2 fold change of degron read counts” value under setting [2] is -1.44, the “log2 fold change of degron read counts” value under setting [3] was -1.47 and the “log2 fold change of degron read counts” value (compound: thalidomide) was -1.72.

As for FDCPICGAVFTQKGNLLRHIKL [46F_47D_49P_50I_52G_53A_54V_55F_67L_, Q9UKT9], the “log2 fold change of degron read counts” value was found to be 0.604 under setting [1], 0.176 under setting [2], 1.99 under setting [3] and 1.81 (compound: thalidomide).

Consider FICEVCGAPFTQKGNLLRHIKL [46F_47I_49E_50V_52G_53A_54P_55F_67L_, Q9UKT9], for which the “log2 fold change of degron read counts” value runs as follows: under setting [1], 2.03; under setting [2], 3.48; under setting [3], 2.78; (compound: thalidomide) 3.17.

As for FACEVCGAPFTQKGNLLRHIKL [46F_47A_49E_50V_52G_53A_54P_55F_67L_, Q9UKT9], the “log2 fold change of degron read counts” value is 3.19 under setting [1], 1.62 under setting [2], -0.375 under setting [3] and 0.871 (compound: thalidomide).

FDCEVCGAPFTQKGNLLRHIKL [46F_47D_49E_50V_52G_53A_54P_55F_67L_, Q9UKT9]: the “log2 fold change of degron read counts” value reads like this: under setting [1], 0.668; under setting [2], -1.2; under setting [3], -1.15; (compound: thalidomide) -0.746.

In the case of FTCNVCGAPFTQKGNLLRHIKL [46F_47T_49N_50V_52G_53A_54P_55F_67L_, Q9UKT9], the “log2 fold change of degron read counts” value by setting is: under setting [1], 0.145; under setting [2], 1.49; under setting [3], 0.972; (compound: thalidomide) 1.51.

As to FHCEVCGAPFTQKGNLLRHIKL [46F_47H_49E_50V_52G_53A_54P_55F_67L_, Q9UKT9], the “log2 fold change of degron read counts” value is, setting by setting: under setting [1], 3.54; under setting [2], 3.17; under setting [3], 2.03; (compound: thalidomide) 1.38.

Regarding FTCEVCGAPFTQKGNLLRHIKL [46F_47T_49E_50V_52G_53A_54P_55F_67L_, Q9UKT9], the “log2 fold change of degron read counts” value runs as follows: under setting [1], 2.16; under setting [2], 3.25; under setting [3], 1.81; (compound: thalidomide) 2.71.

On to FNCEVCGAPFTQKGNLLRHIKL [46F_47N_49E_50V_52G_53A_54P_55F_67L_, Q9UKT9], for which the “log2 fold change of degron read counts” value was determined as 2.7 under setting [1], 1.8 under setting [2], 0.0261 under setting [3] and 0.847 (compound: thalidomide).

Turning to FCCNVCGAPFTQKGNLLRHIKL [46F_47C_49N_50V_52G_53A_54P_55F_67L_, Q9UKT9], the “log2 fold change of degron read counts” value is 1.3 under setting [1], 0.686 under setting [2], -0.00676 under setting [3] and 0.263 (compound: thalidomide).

On to FFCEVCGADFTQKGNLLRHIKL [46F_47F_49E_50V_52G_53A_54D_55F_67L_, Q9UKT9], for which the “log2 fold change of degron read counts” value reads like this: under setting [1], -0.0497; under setting [2], 0.23; under setting [3], -0.854; (compound: thalidomide) -0.804.

For the sequence FSCEVCGAPFTQKGNLLRHIKL [46F_47S_49E_50V_52G_53A_54P_55F_67L_, Q9UKT9], the “log2 fold change of degron read counts” value came to 2.89 under setting [1], 2.01 under setting [2], 0.358 under setting [3] and 1.1 (compound: thalidomide).

For the sequence FFCEVCGAPFTQKGNLLRHIKL [46F_47F_49E_50V_52G_53A_54P_55F_67L_, Q9UKT9], the “log2 fold change of degron read counts” value runs as follows: under setting [1], 4; under setting [2], 3.18; under setting [3], 1.98; (compound: thalidomide) 1.73.

In the case of FMCDVCGACFTQKGNLLRHIKL [46F_47M_49D_50V_52G_53A_54C_55F_67L_, Q9UKT9], the “log2 fold change of degron read counts” value reads like this: under setting [1], -1.81; under setting [2], -1.41; under setting [3], 0.979; (compound: thalidomide) -1.1.

For FICNQCGAEFTQKGNLLRHIKL [46F_47I_49N_50Q_52G_53A_54E_55F_67L_, Q9UKT9], the “log2 fold change of degron read counts” value runs as follows: under setting [1], -3.37; under setting [2], -3.09; under setting [3], -2.19; (compound: thalidomide) -1.75.

Take FHCEICGAWFTQKGNLLRHIKL [46F_47H_49E_50I_52G_53A_54W_55F_67L_, Q9UKT9]: the “log2 fold change of degron read counts” value was -0.982 under setting [1], -1.57 under setting [2], -0.784 under setting [3] and -2.02 (compound: thalidomide).

As to FWCEVCGAPFTQKGNLLRHIKL [46F_47W_49E_50V_52G_53A_54P_55F_67L_, Q9UKT9], the “log2 fold change of degron read counts” value is, setting by setting: under setting [1], 3.08; under setting [2], 2.92; under setting [3], 1.89; (compound: thalidomide) 1.01.

On to FLCEVCGAPFTQKGNLLRHIKL [46F_47L_49E_50V_52G_53A_54P_55F_67L_, Q9UKT9], for which the “log2 fold change of degron read counts” value by setting is: under setting [1], 2.39; under setting [2], 2.45; under setting [3], 2.33; (compound: thalidomide) 2.97.

For FGCEVCGAPFTQKGNLLRHIKL [46F_47G_49E_50V_52G_53A_54P_55F_67L_, Q9UKT9], the “log2 fold change of degron read counts” value was 0.82 under setting [1], -0.556 under setting [2], -1.51 under setting [3] and -1.08 (compound: thalidomide).

In the case of FRCEVCGAPFTQKGNLLRHIKL [46F_47R_49E_50V_52G_53A_54P_55F_67L_, Q9UKT9], the “log2 fold change of degron read counts” value runs as follows: under setting [1], 3.45; under setting [2], 3.6; under setting [3], 3.39; (compound: thalidomide) 3.62.

In the case of FRCEVCGADFTQKGNLLRHIKL [46F_47R_49E_50V_52G_53A_54D_55F_67L_, Q9UKT9], the “log2 fold change of degron read counts” value was -1.68 under setting [1], -1.6 under setting [2], 1.33 under setting [3] and 0.331 (compound: thalidomide).

In the case of FCCEVCGAPFTQKGNLLRHIKL [46F_47C_49E_50V_52G_53A_54P_55F_67L_, Q9UKT9], the “log2 fold change of degron read counts” value under setting [1] stood at 3.23, the “log2 fold change of degron read counts” value under setting [2] came out at 2.09, the “log2 fold change of degron read counts” value under setting [3] was determined as 0.726 and the “log2 fold change of degron read counts” value (compound: thalidomide) is 1.26.

Turning to FVCEVCGAPFTQKGNLLRHIKL [46F_47V_49E_50V_52G_53A_54P_55F_67L_, Q9UKT9], the “log2 fold change of degron read counts” value was 2.23 under setting [1], 3.61 under setting [2], 2.24 under setting [3] and 3.07 (compound: thalidomide).

For FYCEVCGAPFTQKGNLLRHIKL [46F_47Y_49E_50V_52G_53A_54P_55F_67L_, Q9UKT9], the “log2 fold change of degron read counts” value under setting [1] worked out at 3.69, the “log2 fold change of degron read counts” value under setting [2] came out at 3.45, the “log2 fold change of degron read counts” value under setting [3] came out at 2.63 and the “log2 fold change of degron read counts” value (compound: thalidomide) was found to be 1.63.

For FQCEVCGAPFTQKGNLLRHIKL [46F_47Q_49E_50V_52G_53A_54P_55F_67L_, Q9UKT9], the “log2 fold change of degron read counts” value reads like this: under setting [1], 3.05; under setting [2], 3.49; under setting [3], 1.41; (compound: thalidomide) 3.53.
